# Measurements reported in PubChem BioAssay (Tox21).
# Inconclusive results are not listed. A call without a number means that no potency is given here. More than one record can exist for a structure, and the calls need not agree. Calls of active or inactive are those of the source. Calls follow the shape of the dose curve; as a rule, active = well fitted curve in the direction sought with a large enough effect in the repeat runs; inconclusive = weak or mixed curves; inactive = no such curve, though single readings can be large; an effect the other way counts as inactive or inconclusive.
# Experiment: qHTS assay to identify small molecule agonists of the retinoic acid receptor (RAR) signaling pathway (AID 1159553); also: potency is read from the fitted curve at half-maximal effect
# Settings: C3RL4 RARE luciferase reporter, agonist, 6 h; activation: at 73.3 µM (top of the series) unless noted
# Outline: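 Quantitative high-throughput format: the Tox21 10K library was tested on C3RL4 RARE-luciferase cells for 6 hr at 37 C and 5% CO2, with luminescence measured after a 30 min room-temperature reagent step.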
Compound,Potency,activation
Nc1cccc(C(F)(F)F)c1,inactive,–
CO[Si](CCCNCCN)(OC)OC,inactive,–
CC(COCC(C)OC(=O)c1ccccc1)OC(=O)c1ccccc1 (configuration not stated),inactive,–
C=C(C)CC(C)(C)C,inactive,–
CC(=O)OC[C@H]1O[C@@](COC(C)=O)(O[C@H]2O[C@H](COC(C)=O)[C@@H](OC(C)=O)[C@H](OC(C)=O)[C@H]2OC(C)=O)[C@@H](OC(C)=O)[C@@H]1OC(C)=O,inactive,–
Nc1cccc(N)n1,inactive,–
Cc1cc(C)c(O)c(C)c1,inactive,–
NC1CCCCC1N (configuration not stated),inactive,–
OCCOCCOCCOCCOCCO,inactive,–
NC(=O)NC(N)=O,inactive,–
COC(=O)CCCCC(=O)OC,inactive,–
OC[C@H]1O[C@@H](Oc2ccc(O)cc2)[C@H](O)[C@@H](O)[C@@H]1O,inactive,–
Oc1ccc(Cc2ccccc2O)cc1,inactive,–
C[n+]1ccn(CCO)c1,inactive,–
Brc1ccc(Oc2ccc(Br)cc2)cc1,inactive,–
CCCCCNCCCCC,inactive,–
CN1Cc2c(N)cccc2C(c2ccccc2)C1 (configuration not stated),inactive,–
CC/C(C)=N/O,inactive,–

Compound,Potency,activation
CCCOC(=O)NCCCN(C)C,inactive,–
OC1CCCCC1,inactive,–
C[Si](C)(C)N[Si](C)(C)C,inactive,–
Nc1nc(N)c2nc(-c3ccccc3)c(N)nc2n1,17.4 µM (active) and inactive,–
CCCCCCCCO,inactive,–
N#CCC(=O)O,–,-1.73% (inactive)
CN1CCCC1=O,–,-0.377% [at 94.8 µM] (active)
OCC(O)CS (configuration not stated),inactive,–
O=[N+]([O-])c1ccccc1C(F)(F)F,inactive,–
CC(C=O)Cc1ccc(C(C)(C)C)cc1 (configuration not stated),inactive,–
CC1=CC(=O)CC(C)(C)C1,inactive,–
Cc1ccncc1,inactive,–
CCCCCCCCC(=O)O,inactive,–
CC(=O)C(C)C,inactive,–
Cc1cc(CC(=O)O)n(C)c1C(=O)c1ccc(Cl)cc1,inactive,–
Cc1ccc(C)c(S(=O)(=O)O)c1,inactive,–
C=C(CC(=O)O)C(=O)O,inactive,–
O=c1n(CCCN2CCN(c3cccc(Cl)c3)CC2)nc2ccccn12,inactive,–

# Experiment: qHTS assay to identify small molecule antagonists of the estrogen related receptor (ERR) signaling pathway - cell viability counter screen (AID 1224818);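 also: viability measured after 17.5 h of compound exposure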
# Settings: ERR reporter cell line viability counter screen; series mostly up to 46.1 µM; viability change, negative = cytotoxic: at the top concentration
# Outline: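 Quantitative high-throughput viability counter screen in ERR cells. Compounds (DMSO) incubated 17.5 h at 37 C; read-out was CellTiter-Fluor fluorescence.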
row,Compound,"viability change, negative = cytotoxic"
1,CN=C(NC#N)NCCSCc1nc[nH]c1C,-0.446% (inactive)
2,CN1Cc2c(N)cccc2C(c2ccccc2)C1 (configuration not stated),11.2% (inactive)
3,Nc1nc(N)c2nc(-c3ccccc3)c(N)nc2n1,1.23% (inactive)
4,CC(CN1c2ccccc2Sc2ccccc21)N(C)C (configuration not stated),-12.1% (inactive)
5,O=c1n(CCCN2CCN(c3cccc(Cl)c3)CC2)nc2ccccn12,-7.51% (inactive)

# Experiment: qHTS assay to identify small molecule antagonists of the estrogen related receptor (ERR) signaling pathway (AID 1224819;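 also: luminescence from an ERR-driven luciferase reporter measured with One-Glo reagent; nearly all actives have a fitted effect of over 50% in size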)
# Settings: ERR reporter cell line, luciferase inhibition; series mostly up to 46.1 µM; activity change, negative = inhibition: at the top concentration
# Outline: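 ERR reporter cell line (NTP) plated at 2,000 cells/well, settled 6 h at 37C/5% CO2, then exposed to LOPAC compounds for 18 h at 37C. One-Glo luciferase luminescence read after 30 min at room temperature.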
row,Compound,"activity change, negative = inhibition"
1,CN=C(NC#N)NCCSCc1nc[nH]c1C,16.8% (inactive)
2,CC(CN1c2ccccc2Sc2ccccc21)N(C)C (configuration not stated),5.27% (inactive)
3,O=c1n(CCCN2CCN(c3cccc(Cl)c3)CC2)nc2ccccn12,-13% (inactive)

# Experiment: qHTS assay to identify small molecule agonists of the estrogen related receptor (ERR) signaling pathway (AID 1224820)
# Settings: ERR reporter cell line, luciferase agonist mode; series mostly up to 46.1 µM; activation: at the top concentration
# Outline: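 Luminescence readout (One-Glo, 30 min RT) from NTP-supplied ERR cell line exposed to compounds for 18 h at 37 C. Cells seeded 2,000 per well and pre-incubated 6 h before pin-tool compound transfer.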
row,Compound,activation
1,CN=C(NC#N)NCCSCc1nc[nH]c1C,20.3% (inactive)
2,Nc1nc(N)c2nc(-c3ccccc3)c(N)nc2n1,-47.7% (inactive)
3,CC(CN1c2ccccc2Sc2ccccc21)N(C)C (configuration not stated),5.71% (inactive)
